Assay outcomes from PubChem.
NS1 inh = inhibitors of influenza NS1 protein function; Potency, µM (highest dose often 46.1 µM); 0.4% of 270,000 active; AID 2326; further: actives are rising curves; nearly all actives have a fitted effect of over 50% in size
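OD600 was taken as the measure of yeast growth restored by compound in an NS1-expressing S. cerevisiae strain. Cells had been washed out of glucose medium and diluted 1:100 into galactose -URA medium, pH 6.0.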
SARS PLP yeast = SARS-CoV PLP inhibition in yeast. Potency, µM (titrated, usually from 32.9 µM), usual class: activators. 0.19% of 330,000 active. S. cerevisiae expressing SARS-CoV PLpro, growth rescue; further: nearly all actives have a fitted effect of over 55% in size
Pf growth 48h = inhibits P. falciparum growth in the first generation, 48 h; P. falciparum luciferase growth in erythrocytes, 48 h; Potency, µM (highest dose often 28.7 µM), most hits filed as inhibitors; 5.9% of 310,000 active; AID 504832; active means well fitted inhibition curve with a large enough effect; inconclusive means small, poorly fitted or top-dose-only effect, or another doubt; inactive means no such curve, though single readings can be large or run the other way
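Luminescence readout; reporter = integrated firefly luciferase in P. falciparum. RBC culture at 2% hematocrit, 0.1% parasitemia final, 37 C/5% CO2; decreased signal taken as growth inhibition.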
RE007 growth inh = less growth of the S. pombe RE007 Vpr strain; S. pombe RE007 Vpr strain, BacTiter-Glo ATP luminescence, 24 h; Potency, µM (highest dose often 92.2 µM), actives largely listed as inhibitors; 0.21% of 360,000 active; AID 651644; active means well fitted falling curve with a large enough effect; inconclusive means small, poorly fitted or top-dose-only effect; inactive means no such curve, though single readings can be large or run the other way; further: nearly all actives have a fitted effect of over 50% in size
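Fission yeast strain RE007, carrying one chromosomally integrated HIV-1 vpr copy, was seeded at OD 0.01 in PMG+AL medium with 23 nL pinned compound. After 24 h at 30 °C and 99% humidity, viability was read by BacTiter-Glo luminescence.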
Pf growth 96h = P. falciparum growth inhibition at 96 hours | P. falciparum luciferase reporter growth, 96 h | Potency, µM (highest dose often 28.7 µM), most hits filed as inhibitors | 6.9% of 320,000 active | AID 504834; active means well fitted inhibition curve with a large enough effect; inconclusive means small, poorly fitted or top-dose-only effect, or another doubt; inactive means no such curve, though single readings can be large or run the other way
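Erythrocytes infected with luciferase-expressing P. falciparum were dispensed at 2% hematocrit and 0.05% parasitemia (final), then incubated with compounds 96 hours at 37 C in 5% CO2. Luminescence after detection reagent addition reported growth.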
Of the large screens only hits and unclear results are named; the others gave an inactive call. A selection: hits, their analogues and other compounds. The true share with any hit is near 9.5%. Unless noted, the call rests on the fitted dose curve.

CCOc1ccc(CCNC(=O)COn2nnc3ccc(S(=O)(=O)N4CCOCC4)cc32)cc1OCC	Pf growth 48h inconclusive, Pf growth 96h 9.28µM (no result: NS1 inh)
CN(C)Cc1csc(Nc2ccc(C(=O)c3ccccc3)cc2)n1	none (no result: NS1 inh, SARS PLP yeast, Pf growth 48h, Pf growth 96h)
CCOc1ccc(CCNC(=O)c2cn(C)c3ccc(S(=O)(=O)N4CCOCC4)cc3c2=O)cc1OCC	Pf growth 48h 11.7µM, Pf growth 96h inconclusive
COc1ccccc1CCC(=O)Nc1ccc2c(c1)CN(CCCn1cccn1)CC2	Pf growth 48h 8.3µM
Nc1sc2c(c1C(=O)NCCc1ccccc1)CCC2	Pf growth 48h 13µM
Cc1cccc(N2CCN(C(=O)c3cc4cc(F)ccc4[nH]3)CC2)c1C	Pf growth 48h 1.7µM, Pf growth 96h 13µM
COc1ccc(/C(C)=N/NC(=O)CN(c2ccc(OC)cc2)S(=O)(=O)c2ccccc2)cc1	none
O=C(Nc1ccccc1N1CCN(C(=O)c2ccc(Cl)cc2)CC1)c1ccc2c(c1)OCO2	Pf growth 48h 3.7µM (no result: Pf growth 96h)
COc1ccc(S(=O)(=O)Nc2c(C)cc(C)cc2C)c2cccnc12	none
COC(=O)CCCn1cc(CN2CC(N3CCN(CCN(C)C)CC3)CS2(=O)=O)nn1 (stereo not given)	none (no result: NS1 inh, SARS PLP yeast, Pf growth 48h, Pf growth 96h)
CCC(C(=O)NCCCN(CC)Cc1ccccc1)n1nc(C)c2sc3ccccc3c2c1=O (stereo not given)	Pf growth 48h 10µM
CCOCCCNC(=O)c1cc2c(s1)-c1ccccc1SC2	Pf growth 48h 2.6µM, Pf growth 96h 5.2µM
CC1=CC(=C(C#N)c2nc3ccccc3s2)C=C(C)N1c1ccc(F)cc1	Pf growth 48h inconclusive, Pf growth 96h inconclusive
COc1ccc(Cc2nnc(NC(=O)Nc3ccccc3F)s2)cc1OC	NS1 inh inconclusive, Pf growth 48h inconclusive, Pf growth 96h 11.7µM
Cc1ccc(C(=O)O)cc1S(=O)(=O)Nc1ccccc1C(=O)NC1CC1	Pf growth 48h inconclusive (no result: NS1 inh)
COc1ccc(Nc2cc(C)nc3ncnn23)cc1	none (no result: NS1 inh, SARS PLP yeast, Pf growth 48h, Pf growth 96h)
CC[N+](C)(CC)CCC(c1ccccc1)C1CCCCC1 (stereo not given)	Pf growth 48h 6.57µM, Pf growth 96h inconclusive
O=C(O)/C=C/C(=O)c1ccc2c(c1)NC(=O)CO2	Pf growth 48h 1.85µM, Pf growth 96h 3.29µM (no result: NS1 inh)
O=C(Nc1ccccc1C(=O)N1CCCC1)c1ccc(Cl)cc1Cl	Pf growth 96h 12µM
CCOC(=O)C1=C(COC(=O)CNS(=O)(=O)c2ccc(C)c(C)c2)NC(=O)NC1C (stereo not given)	none (no result: NS1 inh, SARS PLP yeast, Pf growth 48h, Pf growth 96h)
CCOC(=O)C1CCN(Cc2ccc3ccccc3c2)CC1	Pf growth 96h 13µM
O=C(O)[C@H]1CCCC[C@@H]1C(=O)Nc1nc2ccccc2[nH]1	none (no result: SARS PLP yeast, Pf growth 48h, RE007 growth inh, Pf growth 96h)
CC(=O)c1ccc(S(=O)(=O)N2CCN(C(=O)c3ccc(N)c([N+](=O)[O-])c3)CC2)cc1	Pf growth 48h inconclusive, Pf growth 96h inconclusive (no result: NS1 inh)
O=C(COc1coc(CN2CCN(c3ccccc3)CC2)cc1=O)Nc1ccccc1	Pf growth 48h inconclusive, Pf growth 96h inconclusive (no result: NS1 inh)
CSc1cccc(NC(=O)c2cnn3ccccc23)c1	none
NC1(C(=O)O)CSSC1	none (no result: NS1 inh, SARS PLP yeast, Pf growth 48h, Pf growth 96h)
COc1ccccc1-c1nn(-c2ccccc2)cc1C(=O)N1CCc2ccccc2C1	Pf growth 48h inconclusive, Pf growth 96h 3.7µM (no result: NS1 inh)
COc1ccc(C2(CNC(=O)c3cccc([N+](=O)[O-])c3)CCOCC2)cc1OC	none
CCOC(=O)C1CCN(Cc2c(O)ccc3ccccc23)CC1	Pf growth 48h inconclusive, Pf growth 96h 9.3µM
COCCN(C(=O)CSc1cc(C)c2ccccc2n1)c1c(N)n(CC(C)C)c(=O)[nH]c1=O	none (no result: NS1 inh)
CCOc1ccccc1C(=O)NCC(=O)NNC(=O)c1cccc(S(=O)(=O)Nc2ccc(OC)cc2)c1	none (no result: NS1 inh)
COc1cccc(CNC(=O)CN(c2ccc(C(C)C)cc2)S(=O)(=O)c2c(C)noc2C)c1	none
C=C(CC[C@@H](C)[C@H]1CCC2[C@]1(C)CC[C@]13C[C@@]14CCC(OC(=O)/C=C/c1ccc(O)c(OC)c1)C(C)(C)[C@@H]4CC[C@@]23C)C(C)C (stereo not given in full)	Pf growth 96h inconclusive (no result: NS1 inh, SARS PLP yeast, RE007 growth inh)
Cc1cc(=O)oc2c(OS(C)(=O)=O)c(OS(C)(=O)=O)ccc12	none (no result: SARS PLP yeast, Pf growth 48h, RE007 growth inh, Pf growth 96h)
COc1ccccc1N1C(C)=CC(=C(C#N)c2nc3ccccc3s2)C=C1C	Pf growth 48h 9.3µM, Pf growth 96h inconclusive
COc1ccc(/C(N)=N/OC(=O)/C=C/c2ccccc2)cc1	Pf growth 48h inconclusive (no result: NS1 inh)
CCCc1nn2c(=O)cc(CSCC(=O)Nc3nnc(C(C)C)s3)nc2s1	Pf growth 96h 12µM
Oc1ccc(C(=C(Cl)Cl)c2ccc(O)cc2)cc1	Pf growth 48h 2.94µM, Pf growth 96h 2.33µM (no result: RE007 growth inh)
Clc1ccc(OCc2noc(-c3ccsc3)n2)c(Cl)c1	none
COCCN(C(C)=O)c1nnc(-c2ccccn2)s1	none (no result: Pf growth 96h)
Cc1ccc(S(=O)(=O)N2CCOCC2)cc1NC(=O)COC(=O)c1ccc(OCc2c(C)noc2C)cc1	SARS PLP yeast inconclusive, Pf growth 48h 13µM, Pf growth 96h inconclusive
CC1Cc2cc(/C(O)=C3/C(=O)C(=O)N(CCCn4ccnc4)C3c3ccncc3)ccc2O1 (stereo not given)	none
NS(=O)(=O)c1ccc(N/N=C/c2cn(-c3ccccc3)nc2-c2cccs2)c([N+](=O)[O-])c1	Pf growth 48h 1.5µM, Pf growth 96h 3.3µM
Cc1ccc(OCCSCc2nnc(NC(=O)Nc3cccc(Cl)c3)s2)cc1	Pf growth 48h 11.7µM, Pf growth 96h inconclusive
O=[N+]([O-])c1cccc2c([N+](=O)[O-])cccc12	Pf growth 96h 5.9µM (no result: NS1 inh)
COc1ccc(Cc2nnc(NC(=O)c3cccc([N+](=O)[O-])c3C)s2)cc1	Pf growth 96h 0.465µM
COc1ccc(OC)c(-c2nn(-c3ccccc3)cc2C(=O)NC2(C)CCS(=O)(=O)C2)c1 (stereo not given)	none (no result: NS1 inh, SARS PLP yeast, Pf growth 48h, Pf growth 96h)
Cc1c(Cl)cccc1NC(=S)N1CCN(S(=O)(=O)c2cccs2)CC1	Pf growth 48h 1.9µM, Pf growth 96h inconclusive (no result: NS1 inh)
CN(C)Cc1ccc(O)c(CCc2ccccc2)n1	Pf growth 48h 5.2µM
Cc1ccc(NC(=O)Nc2nnc(Cc3ccc(F)cc3)s2)cc1	Pf growth 96h inconclusive
Cc1noc(C)c1-c1ccc(C(=O)Nc2cccc(C(F)(F)F)c2)c2occc12	none (no result: NS1 inh, SARS PLP yeast, Pf growth 48h, Pf growth 96h)
O=C(NC(=S)N1CCCCCC1)c1ccccc1	Pf growth 48h inconclusive
Cc1ccc(Cn2c(N/N=C/c3ccncc3)nc3c2c(=O)n(C)c(=O)n3C)cc1	Pf growth 48h 10µM, Pf growth 96h 3.7µM
CCCCNS(=O)(=O)c1ccc(NC(=O)C(Sc2ccccc2)c2ccccc2)cc1 (stereo not given)	Pf growth 48h 10.4µM, Pf growth 96h inconclusive
O=C(COC(=O)c1cc([N+](=O)[O-])ccc1NCCO)Nc1cccnc1Cl	none (no result: NS1 inh, Pf growth 48h, Pf growth 96h)
O=C(N/N=C/c1ccc(C(F)(F)F)cc1)c1ccncc1	Pf growth 96h 1.7µM
Nc1nnnn1/N=C/c1cccc(O)c1	none
